Records with an inconclusive call do not appear. Entries that show only a call come without a potency. Activity calls are given as the source filed them. Calls come from the whole dose curve; as a rule, active = well fitted curve in the direction sought with a large enough effect in the repeat runs; inconclusive = weak or mixed curves; inactive = no such curve, though single readings can be large; an effect the other way counts as inactive or inconclusive.
Test: A CellTox Green Cytotoxicity Assay to monitor cytotoxicity in HepG2 cells - 40 hour (AID 1224879); note: nearly all actives have a fitted effect of over 40% in size
Conditions: CellTox Green fluorescence; series mostly up to 76.8 µM
Method in brief: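 HepG2, 600 cells/well premixed w/ CellTox Green; 5 h settle, 37 C/5% CO2; pintool cpd add (DMSO); 37 C, 40 h; fluorescence read at 0, 8, 16, 24, 32, 40 h.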
Potency is the fitted concentration of half-maximal effect.

Compound	Potency
N#CC(C#N)=NNc1cccc(Cl)c1	12.3 µM (active)
CC1=C2C[C@H]3[C@@H](CC=C4C[C@@H](O)CC[C@@]43C)[C@@H]2CC[C@]12O[C@@H]1C[C@H](C)CN[C@H]1[C@H]2C	26.8 µM (active)
CN(C)c1ccc(N)cc1	inactive
C=CCOC(=O)c1ccccc1N	inactive
COC(=O)N(OC)c1ccccc1COc1ccn(-c2ccc(Cl)cc2)n1	inactive
CCNc1nc(NC(C)C(C)C)nc(SC)n1 (stereo not given)	inactive
Brc1ccc(Oc2ccc(Br)cc2Br)c(Br)c1	inactive
O=S(=O)(NS(=O)(=O)C(F)(F)F)C(F)(F)F	48.9 µM (active)
c1ccc(Nc2ccc(Nc3ccccc3)cc2)cc1	inactive
Nc1ccccc1-c1ccccc1	inactive
CC(C)[C@@H](Nc1ccc(C(F)(F)F)cc1Cl)C(=O)OC(C#N)c1cccc(Oc2ccccc2)c1 (stereo not given in full)	inactive
CC(C)Br	inactive
CC(C)N(C(=O)SC/C(Cl)=C/Cl)C(C)C	inactive
C[C@]12CC[C@H]3[C@@H](CCC4=CC(=O)CC[C@@H]43)[C@@H]1CC[C@@H]2OC(=O)CCc1ccco1	inactive
COC(=O)c1cc(Oc2ccc(Cl)cc2Cl)ccc1[N+](=O)[O-]	inactive
CC1(C)C(C=C(Cl)Cl)C1C(=O)OC(C#N)c1ccc(F)c(Oc2ccccc2)c1 (stereo not given)	inactive

Compound	Potency
CCC(C)Nc1c([N+](=O)[O-])cc(C(C)(C)C)cc1[N+](=O)[O-] (stereo not given)	inactive
BrCC(Br)(Br)Br	inactive
Oc1ccc([C@H]2CNCc3c2ccc(O)c3O)cc1O	26.8 µM (active)
CC(=O)C(Cl)C(=O)N(C)C (stereo not given)	inactive
Cc1c([N+](=O)[O-])cc2c(c1[N+](=O)[O-])C(C)(C)CC2(C)C	inactive
Oc1cc(Cl)cc(Cl)c1	inactive
O=C(NC(=O)c1ccccc1Cl)Nc1ccc(OC(F)(F)F)cc1	inactive
C#CCC1=C(C)C(OC(=O)C2C(C=C(C)C)C2(C)C)CC1=O (stereo not given)	inactive
c1ccc2c(c1)cc1ccc3cccc4ccc2c1c34	7.05 µM (active)
Cc1ccc2cc3c(ccc4ccccc43)c3c2c1CC3	6.93 µM (active)
Oc1ccc2[nH]cc(CCCCN3CC=C(c4ccccc4)CC3)c2c1	23.9 µM (active)
CC1(C)[C@H](/C=C2\CCSC2=O)[C@@H]1C(=O)OCc1coc(Cc2ccccc2)c1	inactive
CC(C)N(C(=O)CCl)c1ccccc1	43.6 µM (active)
CCc1cccc(C)c1N(C(=O)CCl)[C@@H](C)COC	49 µM (active)
FC(F)C(F)(F)OCC(Cn1cncn1)c1ccc(Cl)cc1Cl (stereo not given)	48.7 µM (active)
O=C1C[C@@H]2OCC=C3CN4CC[C@]56c7ccccc7N1[C@H]5[C@H]2[C@H]3C[C@H]46	inactive

Test: qHTS RealTime-Glo MT Cell Viability Assay in HEK293 cells - 0 hour (AID 1224880); note: nearly all actives have a fitted effect of over 45% in size
Conditions: RealTime-Glo luminescence; series mostly up to 76.8 µM
Method in brief: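 Luminescence readout at each listed time point; HEK293, 600 cells/well, RealTime-Glo MT reagent added with cells; compounds pinned (23 nL in DMSO) after 5 h at 37 C; continuous culture at 37 C.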

Compound	Potency
N#CC(C#N)=NNc1cccc(Cl)c1	38.9 µM (active)
Oc1cc(Cl)c(Cl)c(Cl)c1Cl	inactive
CC1=C2C[C@H]3[C@@H](CC=C4C[C@@H](O)CC[C@@]43C)[C@@H]2CC[C@]12O[C@@H]1C[C@H](C)CN[C@H]1[C@H]2C	inactive
CN(C)c1ccc(N)cc1	inactive
C=CCOC(=O)c1ccccc1N	inactive
O=[N+]([O-])C(Br)Br	inactive
Nc1ccc(N=Nc2ccccc2)cc1	inactive
COC(=O)N(OC)c1ccccc1COc1ccn(-c2ccc(Cl)cc2)n1	inactive
CCNc1nc(NC(C)C(C)C)nc(SC)n1 (stereo not given)	inactive
Brc1ccc(Oc2ccc(Br)cc2Br)c(Br)c1	inactive
O=S(=O)(NS(=O)(=O)C(F)(F)F)C(F)(F)F	inactive
Nc1ccccc1-c1ccccc1	inactive
CC(C)[C@@H](Nc1ccc(C(F)(F)F)cc1Cl)C(=O)OC(C#N)c1cccc(Oc2ccccc2)c1 (stereo not given in full)	inactive
CC(C)Br	inactive
CC(C)N(C(=O)SC/C(Cl)=C/Cl)C(C)C	inactive
C[C@]12CC[C@H]3[C@@H](CCC4=CC(=O)CC[C@@H]43)[C@@H]1CC[C@@H]2OC(=O)CCc1ccco1	inactive
COC(=O)c1cc(Oc2ccc(Cl)cc2Cl)ccc1[N+](=O)[O-]	inactive
CC1(C)C(C=C(Cl)Cl)C1C(=O)OC(C#N)c1ccc(F)c(Oc2ccccc2)c1 (stereo not given)	inactive
CCC(C)Nc1c([N+](=O)[O-])cc(C(C)(C)C)cc1[N+](=O)[O-] (stereo not given)	inactive

Compound	Potency
BrCC(Br)(Br)Br	inactive
Oc1ccc([C@H]2CNCc3c2ccc(O)c3O)cc1O	inactive
CC(=O)C(Cl)C(=O)N(C)C (stereo not given)	inactive
Cc1cc(C2CC2)nc(Nc2ccccc2)n1	inactive
Cc1c([N+](=O)[O-])cc2c(c1[N+](=O)[O-])C(C)(C)CC2(C)C	inactive
CC(C)=CCN1CC[C@@]2(C)c3cc(O)ccc3C[C@@H]1[C@@H]2C	inactive
Oc1cc(Cl)cc(Cl)c1	inactive
O=C(NC(=O)c1ccccc1Cl)Nc1ccc(OC(F)(F)F)cc1	inactive
C[C@]12Cc3cn[nH]c3C[C@@H]1CC[C@@H]1[C@@H]2CC[C@@]2(C)[C@H]1CC[C@]2(C)O	inactive
C#CCC1=C(C)C(OC(=O)C2C(C=C(C)C)C2(C)C)CC1=O (stereo not given)	inactive
c1ccc2c(c1)cc1ccc3cccc4ccc2c1c34	inactive
O.O.O.O=C([O-])[C@H]([O-])[C@@H]([O-])C(=O)[O-].O=C([O-])[C@H]([O-])[C@@H]([O-])C(=O)[O-].[K+].[K+].[Sb+3].[Sb+3]	inactive
Cc1ccc2cc3c(ccc4ccccc43)c3c2c1CC3	inactive
Oc1ccc2[nH]cc(CCCCN3CC=C(c4ccccc4)CC3)c2c1	inactive
CC1(C)[C@H](/C=C2\CCSC2=O)[C@@H]1C(=O)OCc1coc(Cc2ccccc2)c1	inactive
CC(C)N(C(=O)CCl)c1ccccc1	inactive
CCc1cccc(C)c1N(C(=O)CCl)[C@@H](C)COC	inactive
FC(F)C(F)(F)OCC(Cn1cncn1)c1ccc(Cl)cc1Cl (stereo not given)	inactive
O=C1C[C@@H]2OCC=C3CN4CC[C@]56c7ccccc7N1[C@H]5[C@H]2[C@H]3C[C@H]46	inactive
